Source: PubChem
Rows were chosen to be rich in hits. Some 1.1% of all compounds tested hit in one or more screens of this group.
CatS block: blocks human cathepsin S protease activity; inhibition, %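 (tested at 5 µM per compound within 10-compound mixtures)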; recombinant cathepsin S, AMC dipeptide fluorescence, pooled mixtures; 0.06% of 62,000 active; P25774; in the data active = inhibition above about 32%, passing the limit was not always enough;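 note: 0% = enzyme without compound and 100% = blank without enzyme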
Target sequence (P25774 115-331 limits assumed): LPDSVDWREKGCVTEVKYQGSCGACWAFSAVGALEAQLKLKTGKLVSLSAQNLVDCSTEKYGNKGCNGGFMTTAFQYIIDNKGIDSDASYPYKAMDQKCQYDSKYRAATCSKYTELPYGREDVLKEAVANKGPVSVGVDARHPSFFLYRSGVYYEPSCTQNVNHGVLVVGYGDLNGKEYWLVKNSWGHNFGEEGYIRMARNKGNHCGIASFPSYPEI
WNV NS2B-NS3 inh: inhibitors of West Nile virus NS2B-NS3 protease | WNV NS2B-NS3 protease, fluorogenic substrate Ex360/Em465; active compounds read low | z-score (concentration not given with the values) | 0.18% of 65,000 active; in the data active = z-score below about -3
Target sequence (P06935 1371-1501 limits assumed): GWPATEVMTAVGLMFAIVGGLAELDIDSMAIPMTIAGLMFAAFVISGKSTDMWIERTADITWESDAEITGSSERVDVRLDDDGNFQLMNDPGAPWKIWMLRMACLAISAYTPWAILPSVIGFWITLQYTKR
Target sequence (P06935 1502-1679 limits assumed): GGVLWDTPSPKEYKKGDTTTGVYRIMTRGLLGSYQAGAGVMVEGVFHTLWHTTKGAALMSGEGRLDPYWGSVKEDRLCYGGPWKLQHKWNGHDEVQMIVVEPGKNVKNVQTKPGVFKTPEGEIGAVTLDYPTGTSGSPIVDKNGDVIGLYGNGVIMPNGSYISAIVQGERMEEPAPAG
CatL block: blocks human cathepsin L protease activity | inhibition, %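 (tested at 10 µM)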 | P07711 | AID 460 | 0.17% of 58,000 active | purified cathepsin L, fluorogenic substrate, fluorescence; in the data active = inhibition above about 45%;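 note: 0% = enzyme with no compound and 100% = no enzyme blank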
CatB mixtures: human cathepsin B inhibition by mixtures; P07858; Purified cathepsin B, AMC dipeptide fluorescence, compound mixtures; inhibition, %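 (ten-compound pools at 5 µM per compound and 50 µM total)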; 0.06% of 62,000 active; in the data active = inhibition above about 22%, passing the limit was not always enough;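 note: 0% = enzyme without compound and 100% = no enzyme blank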
CatB block: blocks human cathepsin B protease activity; AID 453; 0.1% of 63,000 active; P07858; inhibition, %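 (tested at 10 µM)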; purified cathepsin B, fluorogenic substrate, fluorescence; in the data active = inhibition above about 21%;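 note: 0% = enzyme with no compound and 100% = no enzyme blank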
Her2 expr inh: lowers expression of human Her2 kinase | SKBR-3 HER2 protein level, AlphaScreen, 18-24 h; active compounds read low | HER2 level % of control, % at 10 µM | 0.69% of 65,000 active;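 active = HER2 level under 5% of the carrier-only control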;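 note: 100% = DMSO carrier and 0% = 500 nM PU-H71 HSP90 inhibitor; lower value means stronger loss of Her2 protein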
* hit, by the source's call; ? = inconclusive; . = no result given.

SMILES	CatS block	WNV NS2B-NS3 inh	CatL block	CatB mixtures	CatB block	Her2 expr inh
COC(=O)C1=C(N)Oc2cc(C)oc(=O)c2C1c1ccncc1 (stereo not drawn)	.	0.47	14	.	-6	202
CCN(CC)CC(O)Cn1c2ccccc2c2ccccc21 (stereo not drawn)	-4	-1.1	11	2	6	64
Cc1ccc(S(=O)(=O)n2nc(OC(=O)c3cccs3)cc2N)cc1	4	-6.4*	-7	47*	64*	150
COc1ccc(OCC(=O)NCc2cccnc2)cc1	-1	2.4	26	2	-4	-14*
O=C(O)c1ccccc1C(=O)NCc1ccccc1	11	0.52	-5	-1	-5	103
CCn1c(=O)c(C(=O)Nc2nc3ccccc3[nH]2)c(O)c2ccccc21	-3	-1	-16	1	1	0.9*
O=C1CCC(C(=O)N(c2ccccc2)C2(C(=O)NC3CCCCC3)CCCCC2)N1 (stereo not drawn)	-8	1.8	-1	7	9	95
O=C(Nc1nccs1)C1C2/C=C\CCCCC21 (stereo not drawn)	5	3	-6	6	2	-28*
COc1cccc(-c2cc(C(=O)Nc3cc(OC)c(OC)c(OC)c3)no2)c1	16	-0.43	12	3	2	67
CC(C)CCN1CC(C(=O)NCc2ccc(F)cc2)CC1=O (stereo not drawn)	0	-4*	-10	7	-7	144
COc1ccc(C2CC(C(F)(F)F)n3ncc(C(=O)NCc4cccnc4)c3N2)cc1OC (stereo not drawn)	13	0.86	-3	-8	1	149
Cc1cc(C)n(-c2nnc3n2N=C(c2c[nH]c4ccccc24)CS3)n1	3	-0.04	12	-6	1	72
O=C1C2=C(SCCS2)C(=O)N1c1ccccc1	-13	2.1	-4	-2	0	105
O=C(NCc1ccco1)C(c1ccc(F)cc1)N(Cc1cccnc1)C(=O)Cn1nnc2ccccc21 (stereo not drawn)	15	-0.92	-4	5	-1	110
COc1ccc(N(CC(=O)Nc2cccc(C)c2C)S(=O)(=O)c2c(C)n[nH]c2C)cc1	3	0.27	12	1	62*	88
O=C(C1CCN(c2nnc(N3CCCC3=O)s2)CC1)N1CCN(Cc2ccc3c(c2)OCO3)CC1	11	-0.86	47*	4	-5	70
COc1ccc(-n2c(Cc3cccn3C)nnc2SCC(=O)NCc2ccc(F)cc2)cc1	13	-1.3	5	3	7	105
CCc1ccccc1NC(=O)CC(O)(C(=O)OC)C(F)(F)F (stereo not drawn)	4	0.27	-4	1	-1	.
CC1CCc2c(sc3ncnc(N4CCOCC4)c23)C1 (stereo not drawn)	4	-0.28	.	5	-2	-29*
CC(C)NS(=O)(=O)c1ccc(OCC(=O)NCc2cccnc2)cc1	-4	-0.14	.	-5	2	129
COCCCNC(=O)CSc1nc2ccccc2c(=O)n1CCCC(=O)NCC1CCCO1 (stereo not drawn)	-6	-1	-2	-1	-2	106
Cc1sc2nc(SCC(=O)c3cc(C)n(CC4CCCO4)c3C)n(C(C)C)c(=O)c2c1C (stereo not drawn)	-4	-0.84	-4	2	-4	66
C=CCn1c(=O)c2ccccc2n2c(SCC(=O)c3ccccc3)nnc12	-1	0.01	10	6	6	81
O=c1[nH]cnc2scc(-c3ccc(F)cc3)c12	-3	-0.25	-3	3	-5	146
Cn1nnnc1Sc1ncnc2scc(-c3ccc(F)cc3)c12	10	-0.42	17	5	-4	-11*
SMILES	CatS block	WNV NS2B-NS3 inh	CatL block	CatB mixtures	CatB block	Her2 expr inh
O=C(O)CCc1nn2cc(-c3ccccc3)nc2[nH]c1=O	.	0.83	-49	.	-2	-19*
O=C(CN1C(=O)C2C3C=CC(C3)C2C1=O)NCCN1CCCc2ccccc21 (stereo not drawn)	7	-0.64	8	7	-2	120
N#CCC(=O)NCC1(c2ccccc2)CCCC1	1	-1.1	9	2	1	109
CCN1CCc2c(C#N)c(N3CCCCC3)nc(N3CCOCC3)c2C1	.	-0.29	-41	.	4	-22*
CCN(C(=O)COc1ccccc1)c1nnc(-c2cccnc2)s1	6	0.76	-4	1	3	68
CCN(CC)S(=O)(=O)c1ccc2c(c1)c(C(=O)O)cn2C	.	0.36	17	.	-2	76
Cc1cc2c(ccc3c2no[n+]3[O-])nn1	-5	-0.75	-2	2	-3	78
O=S(=O)(c1ccc(F)cc1)N(CCO)CC(O)Cn1c2ccccc2c2ccccc21 (stereo not drawn)	13	-4.1*	.	6	3	-13*
CCOC(=O)CNc1ncnc2nc[nH]c12	-4	-1.3	-5	-1	-1	118
COC(=O)c1c(NC(=O)C2CC2)sc2c1CCCC2	1	-3.6*	.	1	1	100
COc1ccc(N2CCN(C(=O)c3cn(C)c(=O)c4c3c3ccccc3n4C)CC2)cc1	-5	-3.8*	2	2	-1	77
COc1cc2c(cc1OC)CN(C(=O)Cc1ccc(OC)c(S(=O)(=O)N3CCOCC3)c1)CC2	4	-0.24	.	2	11	104
COC(=O)/C(=C1/Oc2cc(C)oc(=O)c2S1)C(F)(F)F	-5	-0.22	-3	0	-2	-15*
N#CC1=C(N)OC2=C(C(=O)CCC2)C12CCN(C(=O)OCc1ccccc1)CC2	-9	0.31	-8	3	4	97
CNC(=O)c1ccsc1NC(=O)c1ccccc1	-5	-0.29	-4	2	10	95
O=C(CN1C(=O)c2ccccc2C1=O)Nc1ccc2c(c1)OCO2	-1	-0.57	-1	1	.	111
COCCNc1nc(C(C)(C)C)nc2c1nnn2Cc1ccccc1Cl	-6	-0.89	-1	2	1	-25*
Nc1cc(OC(=O)c2ccco2)nn1S(=O)(=O)c1ccc(F)cc1	-3	-11*	8	60*	61*	96
COc1ccc(-n2c(Cn3c(=O)sc4ccccc43)nnc2SCC(=O)N2CCOCC2)cc1	14	-0.53	4	3	-4	-17*
CS(=O)c1nc(-c2ccc(Br)cc2)cc(-c2ccccc2)c1C#N (stereo not drawn)	1	-0.15	3	3	6	-22*
Cc1cc(NS(=O)(=O)c2cccs2)no1	-10	-1.3	-10	4	-4	-30*
CCN1CCN(c2ncc(C(=O)N3CCN(c4ccccc4OC)CC3)c3ccccc23)CC1	-4	-0.52	7	8	3	124
O=C(CSc1nnc(-c2ccc3c(c2)OCCO3)o1)NC1CCCCC1	-5	0.94	-2	-1	3	93
Cc1[nH]c2ccccc2c1Cc1nnc(SCC(N)=O)o1	?	-1.4	-5	6	1	90
Nc1nnnn1/N=C/C(Br)=C/c1ccccc1	15	0.5	19	4	3	-20*
COc1ccc(CNC(=O)CN(C(=O)CCC(=O)Nc2ccccn2)c2ccccc2OC)cc1	-17	0.86	.	-11	3	108
CCSC1(SCC)N=C(N)C2(C#N)C(c3ccc(OC)c(OC)c3OC)C12C#N (stereo not drawn)	11	0.54	18	-1	6	3.5*
